Most compounds without a hit are left out; they make up all but 3.8% or so of the library.
HT1080NT lethal = qHTS for induction of synthetic lethality in tumor cells producing 2HG: qHTS for the HT-1080-NT fibrosarcoma cell line. HT-1080-NT fibrosarcoma viability, CellTiter-Glo ATP luminescence, 48 h. Potency, µM (series often up to 46.1 µM), for the others: at the highest dose activity, negative = less viability, most hits filed as cytotoxic. actives 1.6% (n = 360,000);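 note: NT is the 2HG producing partner of a matched IDH1 knockdown line; 0% = DMSO-treated cells and -100% = media-only wells without cells; nearly all actives have a fitted effect of over 55% in size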
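750 cells/well, RPMI + 5% FBS; 2 h settle, compound pin-transfer, 48 h at 37 degrees C. CellTiter-Glo 10 min RT, luminescence. Normalized to DMSO and media-only wells.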
HepG2 tox = qHTS for Inhibitors of TGF-b: Cytotox Counterscreen; Potency, µM (doses to about 46.1 µM), without a hit: top-dose activity change, negative = cytotoxicity, most hits filed as cytotoxic; HepG2 CAGA-GFP viability, ATP luminescence, 18 h; actives 0.76% (n = 410,000)
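CellTiter-Glo luminescence gave cytotoxicity after 18 hours at 37 degrees C. The cells were HepG2 CAGA-GFP in 1% FBS DMEM, stimulated with 500 pg/mL TGF-beta after compound addition. %Activity was normalised to no-cell wells (complete cell-killing) and DMSO (no toxicity), and curves were fitted and classified.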
TGFb SMAD3 inh = qHTS for Inhibitors of TGF-b | HepG2 CAGA-GFP TGF-b/SMAD3 reporter, GFP fluorescence, 18 h; TGF-beta stimulated, 500 pg/mL final | actives 1.2% (n = 410,000) | AID 588855, 2011 | Potency, µM (highest dose often 46.1 µM), without a hit: top-dose activity, negative = inhibition, most hits filed as inhibitors; note: % is set by controls: 0 for no effect and ±100 for the full control effect; nearly all actives have a fitted effect of over 65% in size
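Per well, imaged GFP fluorescence of HEPG2 CAGA-GFP cells gives the signal; cells get compound, then TGF-beta (500 pg/mL final), 18 h at 37 degrees C; %Activity versus -TGF-beta and +DMSO controls.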
HT1080 IDH1KD tx = qHTS for induction of synthetic lethality in tumor cells producing 2HG: qHTS for the HT-1080-IDH1KD cell line; HT-1080 IDH1 knockdown viability, ATP luminescence, 48 h; Potency, µM (series often up to 46.1 µM), for inactives: top-dose activity, negative = toxicity, most hits filed as cytotoxic; actives 2% (n = 360,000);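 note: 0% = DMSO wells and -100% = cell-free medium wells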
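In this qHTS, HT-1080 cells depleted of IDH1 are exposed for 48 h at 37 °C to compound titrations. Toxicity is scored from CellTiter-Glo luminescence, with DMSO as full viability and medium alone as none.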
S2 tox = Viability Counterscreen for Primary qHTS for Inhibitors of ATXN expression | Potency, µM (highest dose often 56.7 µM), actives largely listed as cytotoxic | S2 cells (HEK-293 line with an ATXN2-luciferase reporter) viability, CellTiter-Fluor protease fluorescence, 24 h | actives 0.49% (n = 400,000); note: nearly all actives have a fitted effect of over 40% in size
ATXN2 expr inh = Primary qHTS for Inhibitors of ATXN expression; HEK-293 ATXN2-luciferase reporter, luminescence, 24 h; Potency, µM (titrated, usually from 57 µM), without a hit: top-dose activity change, negative = inhibition, actives largely listed as inhibitors; actives 0.72% (n = 360,000); note: % is set by controls: 0 for no effect and ±100 for the full control effect; nearly all actives have a fitted effect of over 55% in size
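qHTS (up to 57 uM final) was run with 24 h compound exposure of reporter cells at 37 °C. Each well was multiplexed: SteadyGlo luminescence measured ATXN2-luciferase expression after a fluorogenic Gly-Phe-AFC viability readout (25 uM final).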
* marks the source's active call; other numbers are inactive results; i = inactive; u = inconclusive; x = no result shown; [ ] = another dose, or the depositor's remark. Calls come from the whole dose curve; as a rule, active = well fitted curve in the direction sought with a large enough effect; inconclusive = small, poorly fitted or top-dose-only effect, or another doubt; inactive = no such curve, though single readings can be large; an effect the other way counts as inactive or inconclusive. Potency is the fitted concentration of half-maximal effect.

SMILES	HT1080NT lethal	HepG2 tox	TGFb SMAD3 inh	HT1080 IDH1KD tx	S2 tox	ATXN2 expr inh
COc1ccccc1/C=N/NC(=O)c1cccc2ccccc12	-17%	-18%	11%	-4%	i	-8%
O=S(=O)(c1cccc(NC(=S)N2CCN(c3ccc(F)cc3)CC2)c1)C(F)F	2%	-12%	u	-10%	u	x
COc1cccc(C(=O)Nc2ncc3c(n2)CC(c2ccc(OC)cc2OC)CC3=O)c1 (stereo not given)	7.9µM*	-2%	u	7.9µM*	u	-1%
COc1ccc(N2CCN(CCC(=O)c3ccc4ccccc4c3)CC2)cc1	u	-114%	11µM*	u	i	-8%
O=C1/C(=C/c2ccccc2)CCc2ccc(Cl)nc21	u	-35%	20µM*	18µM*	u	u
CCC(Oc1ccc(F)cc1)C(=O)Nc1nc(-c2ccc(F)cc2)ns1 (stereo not given)	x	-52%	-22%	x	x	x
CN(N=O)c1ccc2c(c1)Cc1ccccc1-2	x	-62%	-22%	x	x	x
Cn1c(SCC(=O)N2CCCc3ccccc32)ncc(C(=O)Nc2ccccc2)c1=O	x	-4%	-22%	x	x	x
Cc1nc(-c2ccc(C(=O)Nc3ccc(F)cc3)cc2)cs1	-22%	-27%	1%	-3%	i	59%[11.3 µM]
COc1ccccc1C(CNC(=O)c1ccc(-c2ccccc2Cl)o1)N1CCCC1 (stereo not given)	u	-27%	u	21µM*	i	u
O=C(O)C#CC(=O)O	x	-20%	u	x	x	x
CC(C)(C)N(Cc1ccc2c(c1)OCO2)C(=O)/C=C\S(=O)c1ccccc1 (stereo not given)	-26%	18µM*	11µM*	13µM*	u	16µM*
CCOc1ccc(NC(=O)COc2ccc(S(=O)(=O)NC3CCCCC3)cc2)cc1	x	-6%	-25%	x	i	-6%
CC(=O)Nc1ccc(NC(=O)C2Cc3c(-c4cccc(F)c4)ccnc3O2)cc1 (stereo not given)	-4%	-1%	9%	-3%	i	9%
CCOC(=O)C1(CCOc2ccccc2)CCN(Cc2ccc(OC)c(COC)c2)CC1	u	-34%	u	13µM*	i	-23%
C=C[C@]1(C)C=C2CC[C@H]3[C@@](C)(CCC[C@@]3(C)C(=O)O)[C@@H]2CC1	-7%	-70%	u	-8%	i	8%
CN(C)CCC(=O)N1C/C(=C/c2ccccc2)C(=O)/C(=C\c2ccccc2)C1	u	-126%	2µM*	0.58µM*	4.2µM*	2.1µM*
CN(C)CCn1cnc2c(c1=N)C(c1ccccc1)c1ccc3ccccc3c1O2 (stereo not given)	-29%	-86%	18µM*	-16%	x	u
CNc1nc(NCc2ccco2)c2ccccc2n1	x	-39%	2.8µM*	x	x	x
CCOc1ccccc1CNC(=O)c1cnc2sc(N(CC)CC)nn2c1=O	x	-26%	0%	x	x	x
CCCN(CC)C(CC)C(=O)Nc1c(C)cccc1C (stereo not given)	x	x	x	x	i	x
COc1ccc(-c2cc(=O)n(-c3nc4ccccc4[nH]3)[nH]2)cc1	22µM*	-45%	-5%	u	u	-22%
Cc1ccc(-n2[nH]c(C)c(C=Nc3ccc(Br)cn3)c2=O)cc1	-2%	-21%	1%	-14%	i	x
COc1ccc(-c2nc(CN3CCCCC3c3nccn3C)c(C)o2)c(C)c1C (stereo not given)	u	-62%	20µM*	u	u	u
COC(=O)c1ccccc1NC(=O)Cn1c(-c2nonc2N)nc2ccccc21	0.71µM*	-2%	-22%	0.32µM*	u	-30%
SMILES	HT1080NT lethal	HepG2 tox	TGFb SMAD3 inh	HT1080 IDH1KD tx	S2 tox	ATXN2 expr inh
COc1ccc2c(c1)[nH]c1c(N3CCSCC3)ncnc12	u	-30%	0%	15µM*	i	u
COc1cc(C)c(CN2C[C@H](Sc3ccccn3)C[C@H]2C(=O)N(C)C)cc1C	x	x	x	x	i	x
COc1cc(F)ccc1CN1CCC(C(=O)Nc2ccc(Oc3ccccc3)nc2)CC1	u	-27%	-23%	21µM*	i	-27%
Clc1ccc2c(c1)C(N1CCNCC1)Cc1ccccc1S2 (stereo not given)	u	14µM*	u	18µM*	32µM*	u
CCCSc1nc(C)c2cc(C)cc(C)c2n1	21%	4%	-13%	9%	i	-10%
CC(NC(=S)NC1CCCCC1)c1ccc(C(C)(C)C)cc1 (stereo not given)	-27%	-15%	u	23µM*	i	u
CCCCN(CC)S(=O)(=O)c1ccc(C(=O)Nc2nnc(-c3cccs3)o2)cc1	u	17%	-18%	8.2µM*	u	u
O=C(NCCC1=CCCCC1)c1coc(=O)c(Br)c1	7.3µM*	-87%	u	18µM*	x	u
Oc1[nH]c2ccccc2c1N=NC(=S)NCC1CCCO1 (stereo not given)	1%	-9%	-9%	-5%	i	u
Cc1cc2oc(=O)cc(Cn3ncc(Cl)c(Cl)c3=O)c2cc1Cl	u	-30%	u	3.3µM*	x	25µM*
O=C1Nc2ccccc2N=C(c2ccc3c(c2)OCO3)C1N(CCc1ccccc1)C(=O)CSc1ncccn1 (stereo not given)	u	-16%	u	u	7.9µM*	7%
O=C(NCc1ccccc1)C(c1ccccc1F)n1c(=O)c(-c2ccco2)nc2ccccc21 (stereo not given)	-4%	x	x	0%	x	x
CN(C)c1ccc(/C=C/c2c3c(nc4ccccc24)CCCC3)cc1	x	5%	0%	x	x	x
Cc1cccc(/C=N/NC(=O)c2cc(C)nc3ccccc23)n1	15%	-1%	31%	0%	i	x
COc1ccc(-c2nn3c(-c4cc(-c5ccccc5)n[nH]4)nnc3s2)cc1OC	x	-1%	6%	x	x	x
CCN(CC)c1ccc(/C=C2\C=Cc3ccccc32)cc1	x	-6%	9%	x	x	x
Cc1ccc(NC(C)C(=O)N/N=C/c2ccc([N+](=O)[O-])s2)cc1 (stereo not given)	u	-79%	u	u	i	33%[11.3 µM]
COCCCOc1cc(C[C@@H](C[C@H](N)[C@@H](O)C[C@H](C(=O)NCC(C)(C)C(N)=O)C(C)C)C(C)C)ccc1OC	x	x	x	x	i	6%
COc1ccc2nc(N3C(=O)CNC3=S)sc2c1	-1%	-61%	u	0%	u	u
